Test results taken from ChEMBL document CHEMBL1157539, “Thousands of chemical starting points for antimalarial lead identification” (Nature, 2010).

Assays:
Assay type in all cases: functional
Plasmodium falciparum [1] = test: GSK_TCMDC: Inhibition of Plasmodium falciparum 3D7 in whole red blood cells, using parasite LDH activity as an index of growth. Test compounds present at 2uM
Plasmodium falciparum [2] = test: GSK_TCMDC: Inhibition of Plasmodium falciparum Dd2 in whole red blood cells, using parasite LDH activity as an index of growth. Test compounds present at 2uM
HepG2 = test: GSK_TCMDC: Percent inhibition of human HepG2 cell line. Test compounds present at 10uM.

Row | Compound | Inhibition (Plasmodium falciparum [1]) [%] | Inhibition (Plasmodium falciparum [2]) [%] | Inhibition (HepG2) [%]
1 | N=C(N)NC(=O)Nc1cc(Cl)c(Cl)c(Br)c1 | 99 | 99 | 16
2 | Cc1nc(Nc2ccc(C)c(Cl)c2)c2c(C)noc2n1 | 94 | 72 | 0
3 | O=C(Nc1cccc(Oc2ccccc2)c1)N[C@H]1CCN(Cc2ccc(OCCCN3CCCCC3)cc2)C1 | 100 | 70 | 94
4 | COc1ccc(CC2(c3ccc(F)cc3)N=C(N)N(CCCc3ccccc3)C2=O)cc1.O=C(O)C(F)(F)F (centres undefined) | 99 | 97 | 38
5 | Br.CCCCCCCCn1c2c(c(=N)c3c1CCC3)CCC2 | 99 | 93 | 47
6 | CCCCC(=O)Nc1cc(=O)[nH]c2nc(-c3ccc(Cl)cc3)nn12 | 89 | 77 | 1
7 | O=C(C=Cc1ccc(Cl)c(Cl)c1)NC1CCN(CCc2ccccc2)CC1.O=C(O)C(F)(F)F | 97 | 13 | 6
8 | CC(C)Sc1nc(-c2ccccc2)nc2c1COC(C)(C)C2 | 98 | 41 | 2
9 | Cl.O=C(Nc1cc(Cl)cc(Cl)c1)Nc1ccnc2ccccc12 | 96 | 65 | 15
10 | O=C(/C=C/c1ccc(Cl)c(Cl)c1)NCCCCCCN1CCN(C(=O)Nc2cc(F)cc(F)c2)CC1 | 86 | 0 | 23
11 | CCCCNC(=O)c1cc(CNC2CCCCC2)ccc1-c1cccc(CNCc2ccc(-c3ccccc3)cc2)c1.O=C(O)C(F)(F)F | 100 | 85 | 100
12 | O=C(Nc1ccc(Cn2nc(Cl)c(N3CCNCC3)cc2=O)cc1)Nc1ccc(-c2ccccc2)cc1.O=C(O)C(F)(F)F | 97 | 49 | 99
13 | COc1ccc(NC(=O)c2ccc3cc4ccccc4cc3c2)cc1N1CCN(C)CC1 | 86 | 29 | 38
14 | C(=NN=c1cc[nH]c2ccccc12)c1ccncc1 | 95 | 27 | 7
15 | COc1ccc2nccc([C@@H](O)CN3CCC(NC(=O)Cc4ccc(Br)c5ccccc45)CC3)c2c1 | 98 | 40 | 10
16 | CC(C)(C)c1ccc(OC(=O)c2ccc(NC(=O)N[C@@H](Cc3ccc(O)cc3)C(=O)NC3CCN(Cc4ccc(O)cc4)C3)cc2)cc1.O=C(O)C(F)(F)F (some centres undefined) | 92 | 67 | 0
17 | Cc1ccc(S(=O)(=O)n2cc(-c3ccnc(N)c3)c3cc(Br)cnc32)cc1 | 98 | 31 | 8
18 | O=C(Nc1cccc(CN2CCCN(Cc3ncc[nH]3)CC2)c1)c1cc2ccccc2s1.O=C(O)C(F)(F)F | 99 | 35 | 22
19 | Br.CCCN(CCCCCCNCCc1ccc(Cl)cc1)CCc1ccc(O)c(O)c1 | 91 | 11 | 26
20 | Cc1ccc(Cc2c(C)nc3nc(N)nc(N)c3c2C)cc1.Cl | 93 | 1 | 60

Row | Compound | Inhibition (Plasmodium falciparum [1]) [%] | Inhibition (Plasmodium falciparum [2]) [%] | Inhibition (HepG2) [%]
21 | COc1cccc(C(=O)Nc2ccc(Nc3nc(C)cc(N4CCCCC4)n3)cc2)c1OC | 92 | 27 | 47
22 | Oc1ccccc1CN1CCCC(COC(c2ccc(F)cc2)c2ccc(F)cc2)C1 (centres undefined) | 97 | 98 | 19
23 | O=C(O)C(F)(F)F.O=[N+]([O-])c1cccc(CNCC2CCN(CC3CCCCC3)CC2)c1 | 90 | 14 | 11
24 | O=C(NC1CC1)c1cnc(N2CCC(OCc3ccccc3)CC2)c(Cl)c1.O=C(O)C(F)(F)F | 90 | 71 | 0
25 | O=C(N[C@@H](CC1CCCCC1)C(=O)NCCN1CCOCC1)c1ccc(O)c(-c2ccc(Cl)c(Cl)c2)c1 | 97 | 99 | 0
26 | CCc1cccc2sc(N3CCN(C(=O)c4ccc([N+](=O)[O-])o4)CC3)nc12 | 97 | 94 | 2
27 | COc1cccc(C(=O)N2CCOC(CCN3CCC(c4ccccc4)CC3)(c3ccc(Cl)c(Cl)c3)C2)c1 (centres undefined) | 87 | 63 | 38
28 | Cc1cc(N[C@@H](Cc2ccccc2)C(=O)NC2CCCC2)nc(NCCc2cccs2)n1.O=C(O)C(F)(F)F | 99 | 14 | 0
29 | CN1CCN(c2ccnc3ccc(NC(=O)Nc4ccc5c(c4)CCC5=O)cc23)CC1 | 100 | 67 | 8
30 | COc1ccc(-c2csc(N(CCCN(C)C)C(=O)c3cc4c(C)nn(-c5ccccc5)c4s3)n2)cc1.Cl | 100 | 16 | 100
31 | CCCCCCCN1CC[C@@H](CCCc2ccnc3ccc(OCCCCNC(N)=O)cc23)[C@@H](CC)C1.O=C(O)C(=O)O | 93 | 18 | 41
32 | O=C(Nc1ccc(-c2nc3ccccc3[nH]2)cc1)c1cccc(S(=O)(=O)N2CCOCC2)c1 | 89 | 43 | 6
33 | Cn1nc(-c2cccc(CNC3CCc4ccccc43)c2)c2cnc(NCCCN3CCCC3)nc21 (centres undefined) | 99 | 15 | 29
34 | CN(C)CCOc1cccc(-c2cnc(N)c(-c3nc4cc(S(C)(=O)=O)ccc4[nH]3)c2)c1.O=C(O)C(F)(F)F | 100 | 82 | 39
35 | CCC(CSC1CCCCC1)N(C)CCN(C)C(CC)CSC1CCCCC1.Cl (centres undefined) | 98 | 98 | 84
36 | Cc1ccc(CN2CCN(Cc3cccc(NC(=O)c4ccc5ccccc5c4)c3)CC2)cc1C.O=C(O)C(F)(F)F | 89 | 23 | 62
37 | Nc1ccc(-c2nc3cc(Oc4ccc5[nH]c(-c6ccc(N)cc6)nc5c4)ccc3[nH]2)cc1 | 100 | 99 | 18
38 | CN(C)CCNC(=O)c1ccc2c(c1)n(C1CCN(S(=O)(=O)c3ccc(-c4ccccc4)cc3)CC1)c(=O)n2CC1CCCCC1 | 100 | 66 | 47
39 | CCCCCN1CCCC(NS(=O)(=O)c2cccc(C(=O)Nc3cccc(C(F)(F)F)c3)c2)C1.O=C(O)C(F)(F)F (centres undefined) | 86 | 5 | 22
40 | COc1ccc2[nH]ccc(=NN=Cc3ccc(Cl)cc3)c2c1 | 100 | 72 | 9

Row | Compound | Inhibition (Plasmodium falciparum [1]) [%] | Inhibition (Plasmodium falciparum [2]) [%] | Inhibition (HepG2) [%]
41 | CCNc1cc(C(=O)N[C@@H](Cc2ccccc2)[C@H](O)CNCCc2cc(OC)cc(OC)c2)cc(N2CCCCS2(=O)=O)c1.Cl | 89 | 28 | 3
42 | CO/C(=C\C=C\c1cc2cc(Cl)ccc2[nH]1)C(=O)NCCCN1CCN(c2cc(Cl)ccc2OC)CC1 | 97 | 21 | 41
43 | CN1CCCc2cc(NC(=O)c3cc(-c4ccc(Cl)cc4)cs3)ccc2C1.O=C(O)C(F)(F)F | 100 | 34 | 15
44 | Cl.N#Cc1ccc2c(c1)CCN(CCC1CCC(NC(=O)/C=C/c3ccc4ccccc4c3)CC1)CC2 (centres undefined) | 97 | 12 | 20
45 | Cc1ccc2[nH]c(Nc3ccc(Nc4nc5cc(C)ccc5[nH]4)c(C)c3)nc2c1 | 99 | 94 | 12
46 | COc1ccc2nccc([C@@H](O)CN3CCC(NC(=O)/C=C/c4cc(F)cc(NC(C)=O)c4)CC3)c2c1 | 97 | 49 | 7
47 | Br.N=C(N)Nc1nc(-c2cccc(NC(=O)C(F)(F)F)c2)cs1 | 94 | 24 | 0
48 | CCC[C@@H]([C@@H](CC(C)C)C(=O)N[C@@H](CCCCNC(=O)OCc1ccccc1)C(=O)Nc1ncccn1)N(O)C=O | 100 | 98 | 3
49 | Cl.Clc1ccc2c(NCCCCCCCCNc3ccnc4cc(Cl)ccc34)ccnc2c1 | 99 | 96 | 2
50 | Nc1cccc(CNCc2ccc(-c3cccc(-c4nc5cc(C(F)(F)F)ccc5[nH]4)c3)cc2)c1.O=C(O)C(F)(F)F | 100 | 100 | 60
51 | CCOc1ccc(-c2nc(NC(=O)Cc3cccc(OC)c3)sc2C)cc1 | 97 | 28 | 15
52 | CCCNc1ccc2nccc(CCN3CCC(NCc4ccc5c(c4)NC(=O)CS5)CC3)c2n1.Cl | 94 | 17 | 0
53 | CCc1nc(N)nc(N)c1-c1cccc(Cl)c1 | 94 | 1 | 60
54 | COc1cc(Cl)c(C)cc1N(Cc1ccccc1-c1ccccc1)S(=O)(=O)c1ccc(C(F)(F)F)cc1 | 90 | 62 | 23
55 | Cc1[nH]c(C)c(-c2ccc(CCc3ccc(N)cc3)cc2)c(=O)c1Cl | 97 | 97 | 2
56 | Br.Oc1ccc(CNCCCCCCNCCc2ccc(Cl)cc2)cc1O | 94 | 7 | 2
57 | O=C(O)C(F)(F)F.c1cc(CNCCc2ccncc2)cc(-c2cccc(-c3nc4ccccc4[nH]3)c2)c1 | 100 | 88 | 21
58 | CCn1c(-c2nonc2N)nc2c(-c3cccc(NC(=O)Nc4ccc5c(c4)CCC5)c3)ncc(OCCCN)c21.O=C(O)C(F)(F)F | 99 | 94 | 26
